Shown are actives, neighbours in structure and some others; about 1.2% of the full set was active somewhere.
APOBEC3A inh: APOBEC3A ssDNA deaminase inhibitors, primary screen, selectivity assay for APOBEC3G inhibitor project, biochemical, FAM/TAMRA oligo cleavage fluorescence; 330,000 tested, 0.41% active; recombinant A3A, FAM/TAMRA ssDNA deamination fluorescence; inhibition, % at 20 µM;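 active = at least 40% inhibition at 20 µM here, with at most 30% in a related deaminase screen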;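 note: plate controls were A3A with DMSO for no effect and wells lacking A3A enzyme for full effect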
Target sequence (P31941 whole entry, looked up): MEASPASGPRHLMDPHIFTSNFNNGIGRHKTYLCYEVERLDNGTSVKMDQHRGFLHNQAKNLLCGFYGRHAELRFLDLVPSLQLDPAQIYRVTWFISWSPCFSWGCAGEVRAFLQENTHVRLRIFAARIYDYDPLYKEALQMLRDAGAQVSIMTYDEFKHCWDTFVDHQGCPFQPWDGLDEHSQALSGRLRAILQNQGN
PolyA inh: polyadenylation inhibitors in yeast reporter cells, primary screen, luminescence, S. cerevisiae | S. cerevisiae SKY197-pL101 polyadenylation reporter, beta-gal luminescence; efflux-impaired pdr1/pdr3 knockout yeast; score 100 = 6 SD above DMSO | activity score, % at 12 µM | 300,000 tested, 0.02% active | AID 1875, 2009;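 active = lowest replicate activity score at least 50, where 100 means six control SD above control mean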;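 note: yeast exposed to compound for 9 h at 30 °C; higher score means more reporter readthrough which indicates perturbed polyadenylation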
A3G deaminase: APOBEC3G DNA deaminase inhibitors, primary screen, biochemical, fluorescence, single-stranded DNA substrate, uHTS | DNA dC->dU-editing enzyme APOBEC-3G (Homo sapiens), Q9HC16 | recombinant A3G, ssDNA deamination FAM/TAMRA fluorescence | inhibition, % at 20 µM | 330,000 tested, 0.28% active | AID 493012, 2011;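 active = inhibition of at least 40% at 20 µM, with no more than 30% in the related APOBEC3A deaminase screen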;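 note: plate controls were DMSO wells with A3G for no effect and wells lacking A3G enzyme for full effect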
Target sequence (Q9HC16 whole entry, looked up): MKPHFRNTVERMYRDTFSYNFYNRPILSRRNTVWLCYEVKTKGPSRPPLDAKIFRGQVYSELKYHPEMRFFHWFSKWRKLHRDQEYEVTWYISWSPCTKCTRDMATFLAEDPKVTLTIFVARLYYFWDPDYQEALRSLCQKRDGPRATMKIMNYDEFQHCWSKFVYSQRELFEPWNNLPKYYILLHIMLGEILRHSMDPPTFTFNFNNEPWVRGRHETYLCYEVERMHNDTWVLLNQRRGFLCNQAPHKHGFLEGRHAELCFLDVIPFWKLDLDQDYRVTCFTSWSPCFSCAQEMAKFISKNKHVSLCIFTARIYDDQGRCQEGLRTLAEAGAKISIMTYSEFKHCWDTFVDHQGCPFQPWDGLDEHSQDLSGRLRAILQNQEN
NALP1 inh: NALP1 inflammasome inhibitors in reconstituted yeast, colorimetric, S. cerevisiae, triplicate retest; 280,000 tested, 0.61% active; AID 2071, 2009; inhibition, % at 10 µM; S. cerevisiae NALP1/ASC/caspase-1 growth, X-gal OD620, 72 h; in the data active = inhibition mostly above about 24%, no sharp cut-off; inactive = mostly below about 32%
* hit, by the source's call; . = no result shown.

SMILES | APOBEC3A inh | PolyA inh | A3G deaminase | NALP1 inh
Cc1ccc(S(=O)(=O)N2CCCCC2)cc1NC(=O)CCCOc1ccccc1 | 14 | . | -1 | .
Nc1ccc2c(c1)C/C(=C/c1ccco1)C2=O | 91 | 19 | 84 | 49*
CC(=O)NC(CC(=O)NNC(=O)C(C)Oc1ccccc1F)c1ccccc1 (stereo not given) | -5 | -13 | -12 | .
COc1ccccc1N1CSC2=C(C#N)C(c3ccc(SC)cc3)CC(=O)N2C1 (stereo not given) | 22 | -9 | 38 | -13
C/C(=N/NC(=O)CCc1c(C)n[nH]c1C)c1cccc([N+](=O)[O-])c1 | -2 | -6 | -5 | -13
Cc1ccc(/C=N/Nc2ccnc3cc(Cl)ccc23)c(C)c1 | 0 | 9 | -1 | 60*
CN1CCN(S(=O)(=O)c2cccc(C(=O)Nc3ccccc3N3CCCCC3)c2)CC1 | 2 | -1 | -12 | .
CCC(C)c1ccccc1N1CC(C(=O)N2CCN(C(=O)c3ccco3)CC2)CC1=O (stereo not given) | -4 | . | -6 | .
COc1ccc(Cn2c(=O)[nH]c3cc(C(=O)N4CCN(Cc5ccccc5)CC4)ccc3c2=O)cc1 | 0 | -10 | -3 | 27*
CCCCCC(=O)Nc1ncc2c(n1)CC(c1cccs1)CC2=O (stereo not given) | 6 | -1 | 3 | 38*
O=C1/C(=C/c2cccnc2)Oc2cc(OS(=O)(=O)c3ccccc3)ccc21 | 0 | 1 | -4 | 37
COCCn1c(-c2ccc(-c3ccc([N+](=O)[O-])cc3Br)o2)nc2c1c(=O)[nH]c(=O)n2CC(C)C | 23 | -7 | 13 | 22*
O=C1CCC(=O)N1c1ccc(-c2nc3sc4c(c3c(=O)o2)CCC4)cc1 | 2 | -5 | -5 | 25
COc1ccc(C(=O)N2CCCC(Nc3ccc(F)cc3)C2)c(OC)c1 (stereo not given) | -4 | 10 | -4 | 30*
Cc1ccc(-n2nc(C)c3c(C)c(CCC(=O)NC(C)c4ccccc4)c(C)nc32)cc1 (stereo not given) | -6 | 8 | -6 | 39*
CC(C)(C)N(Cc1ccccc1)C(=O)CN1C(=O)c2ccccc2C1=O | -3 | -10 | -9 | 6
COc1cc(CNc2cccc(F)c2)cc(Br)c1O | 3 | -2 | -1 | 32*
CC(=O)OC(C)(C)C1Cc2cc3ccc(=O)oc3cc2O1 (stereo not given) | 62 | -13 | 50 | 21
O=c1[nH]cc(F)c(=O)[nH]1 | . | 0 | . | 116*
CS(=O)(=O)c1ncc(CO)n1Cc1ccccc1 | -2 | 19 | -4 | 0
COc1cc(OC)c(C2CC(=O)N3CN(c4ccccc4)CSC3=C2C#N)cc1OC (stereo not given) | -4 | 2 | 25 | -6
CCOC(=O)Cn1c(=O)oc2cc(S(=O)(=O)NCCC(C)C)ccc21 | -3 | 17 | -6 | 41*
COc1ccc(OC(=O)c2cccc(S(=O)(=O)N3CC(C)OC(C)C3)c2)cc1 (stereo not given) | 7 | . | -7 | .
COc1ccc(C(=O)NCC(=O)N/N=C(C)\C=C\c2ccccc2)cc1OC | -2 | 3 | -5 | -5
Nc1ccc(C(=O)c2cccs2)cc1 | 0 | 10 | -6 | 48*
SMILES | APOBEC3A inh | PolyA inh | A3G deaminase | NALP1 inh
CN1CCN(CC(=O)N(Cc2c(C#N)c3ccccc3n2C)c2ccccc2)CC1 | -1 | -1 | -4 | 30*
CC(C)c1ccc(N2C(=O)CC(Sc3ncn[nH]3)C2=O)cc1 (stereo not given) | -2 | -18 | 35 | 101*
Cc1ccc2c(C)nc(Nc3nc(CSc4nnc(C)s4)cc(=O)[nH]3)nc2c1 | 7 | . | 7 | -9
OC(CN1CCN(Cc2ccccc2)CC1)Cn1c2ccccc2c2ccccc21 (stereo not given) | -7 | -10 | -9 | 50*
CCN(CC)c1ccc(N=Cc2ccc([N+](=O)[O-])o2)cc1 | 3 | -7 | 6 | 76*
CCN(CC)C(=O)n1c(Cc2ccccc2)nc2ccccc21 | -5 | -5 | 2 | -8
CC(C)CN(CCCNC(=O)CN1C(=O)COc2ccc(S(=O)(=O)N3CCOCC3)cc21)CC(C)C | -6 | 9 | -4 | 7
CCOC(=O)CCSc1nc(C)c2cc(OC)ccc2n1 | 4 | -9 | 8 | 5
Cc1ccc(C(=O)OCC(=O)NCCc2ccc(F)cc2)cc1S(=O)(=O)N1CCOCC1 | 2 | . | -2 | .
O=C(c1sccc1Cl)N1CCN(Cc2ccc3c(c2)OCO3)CC1 | 3 | 1 | 4 | 10
Cc1ccc(S(=O)(=O)NC2CCCC2)cc1C | -1 | 1 | -4 | 39*
CC[C@H]1OC(=O)[C@H](C)[C@@H](O[C@H]2C[C@@](C)(OC)[C@@H](O)[C@H](C)O2)[C@H](C)[C@@H](O[C@@H]2O[C@H](C)C[C@H](N(C)C)[C@H]2O)[C@](C)(O)C[C@@H](C)C(=O)[C@H](C)[C@@H](O)[C@]1(C)O | . | 1 | . | 4
CCCCn1c(N)c(N(C)C(=O)c2ccc(OCC3CCCO3)cc2)c(=O)[nH]c1=O (stereo not given) | -3 | . | -5 | .
Clc1ccc2c(N/N=C/c3ccc(Br)cc3)ccnc2c1 | . | -5 | . | 54*
COc1ccc(NS(=O)(=O)c2cc(NC(=O)C3CC3)ccc2N2CCCCC2)cc1 | 0 | -4 | -3 | 0
CSC[C@@H]1NC(=S)N(c2ccc(C)cc2)C1=O | -3 | -26 | -6 | 76*
COCCNS(=O)(=O)c1cccn1-c1ncc(C(F)(F)F)cc1Cl | -3 | -2 | -4 | 40*
CC1=CC(C)(C)N(C(=O)CCl)c2cc(C)ccc21 | 1 | . | -4 | -3
COc1ccc(CN2CCS(=O)(=O)CC2)cc1OC | 1 | -11 | -8 | -6
CN(c1ccccc1)S(=O)(=O)c1cccc(C(=O)OCC(=O)NCc2ccccc2)c1 | -2 | . | -2 | .
CCOc1ccc(C(C)=O)cc1N1C(=O)C2C3C=CC(O3)C2C1=O (stereo not given) | -6 | 1 | 49* | 1
Cc1ccc(CNC(=O)COc2cc(O)c3c(c2)OC(C)(C)CC3=O)cc1 | 2 | -1 | 4 | 21
Cc1ccc(OCCN2CCN(CC(O)Cn3c4ccccc4c4ccccc43)CC2)cc1 (stereo not given) | -5 | 0 | -8 | 76*
COc1ccc(-c2cccc(NC(=O)COc3ccc(Cl)cc3)c2)nn1 | 0 | 81* | -1 | 26
Cc1ccc(-c2ccc(/C=N/n3cnnc3)o2)cc1 | -3 | 3 | -8 | 39*
SMILES | APOBEC3A inh | PolyA inh | A3G deaminase | NALP1 inh
CCOC(=O)c1sc(-c2cccc(C(F)(F)F)c2)nc1O | -4 | 11 | -7 | 22
O=C(/C(=C/O)N=Nc1ccccc1)c1ccc(Cl)cc1 | 0 | -94 | -1 | 26*
CCOc1ccc(C(C)=O)cc1COc1ccc(-c2nnco2)cc1 | 4 | 10 | -8 | 10
O=C(OCc1nnc(-c2ccc([N+](=O)[O-])cc2)o1)C1CCN(C(=O)c2ccc(F)cc2)CC1 | -1 | . | -10 | .
O=C(CN(Cc1ccccc1)C(=O)c1ccco1)NCc1ccc(F)cc1 | 0 | -7 | 1 | 15
CC1CCCC(NC(=O)Cc2ccc(Br)cc2)C1C (stereo not given) | -2 | -7 | -1 | 3
CCCOc1ccccc1NC(=O)/C=C/C(N)=O | -3 | -16 | -6 | 59*
